The source of these data is PubChem BioAssay.

Molecules are shown by their SMILES.

A short description of this experiment: Plasmodium falciparum growth inhibition, primary screen, strain 3D7, DAPI fluorescence, 100 nL (AID 1184).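 Further: parasites grown inside human red blood cells in medium with human serum.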 To be noted: P. falciparum 3D7 growth, 3 d, higher = more signal.
In turn, `CC(C)=NOC(C)CN1CCCCc2nc(C)c(C)cc21` (stereo unspecified) returned a z-score of 1.35. As for `CCN1C(C)=C(C(=O)OC)[C@@H](c2ccccc2)N2C(=O)[C@](O)(C(=O)OC)CC(C(C)=O)=C12`, the figure is 0.752; as for `COC(=O)[C@H](C)NC(=O)CCC1CC(OC(=O)NCc2ccc3c(c2)OCO3)CC2(CCCC(COC(=O)NCCC(C)C)O2)O1` (stereo partly specified), -0.489. As for `CCN(CC)CC(O)CN1CCCCc2nc(C)c(C)cc21` (stereo unspecified), the figure is 0.694; as for `CC(C)(C)N1C(=O)[C@H]2[C@H]3[C@H](O)[C@H](O)CC(=NNC(=O)OCc4ccccc4)[C@@H]3CC[C@H]2C1=O`, 2.05. `CCN1C(=O)[C@H]2[C@H]3[C@H](O)[C@H](O)CC(=NOC[C@@H](O)[C@H]4O[C@@H]5OC(C)(C)O[C@@H]5[C@H]4O)[C@@H]3CC[C@H]2C1=O` had a z-score of 0.663. In turn, `CO[C@@H]1COC(=O)CC=C[C@H](C)[C@H](OC)COC(=O)[C@@H]2CCCN2C(=O)CC=C[C@H]1C` yielded a z-score of -1.52. `CC(CCN1CCc2nc(-c3ccccc3)c(-c3ccccc3)cc2C1)=NO[C@H](C)c1cn([C@H](CO)Cc2ccccc2)nn1` came in with a z-score of -0.618. To `CCOC(=O)[C@H](CC(C)C)NC(=O)CCC1CC(OC(=O)NCCc2ccc(F)cc2)CC2(CCCC(COC(=O)NCc3cccc(C(F)(F)F)c3)O2)O1` (stereo partly specified) belongs -0.748; to `COc1ccc(COC(=O)NN=C2C[C@@H](O)[C@@H](O)[C@@H]3[C@@H]4C(=O)N(Cc5ccc6c(c5)OCO6)C(=O)[C@@H]4CC[C@H]23)cc1`, -0.427.

For the compound `COC(=O)[C@@H]1CC[C@H](C)[C@@H](c2ccc(C)cc2)N1C(=O)c1ccc(C=NOC[C@H]2O[C@H](c3ccccc3)C=C[C@@H]2Oc2ccc(OC)cc2)cc1`, the z-score is -1.14.
